Rows were chosen to be rich in hits. Some 12% of all compounds tested hit in one or more screens of this group.
Cycloheximide cs = affects cycloheximide protein synthesis inhibition readout, counter-screen | 12% of 300,000 active | cell reporter, cycloheximide protein synthesis inhibition counterscreen | max response, %; in the data active = max response mostly above about 13%, no sharp cut-off; inactive = mostly below about 14%; also: read at 38.3 µM for the half of the compounds with a filed dose; 0% is about no effect
MARV entry inh = blocks Marburg virus binding to or entry into cells; Marburg virus pseudotyped entry inhibition, cell reporter; Potency, µM (highest dose often 37.8 µM), without a hit: at the highest dose activity change, negative = inhibition, hits mostly inhibitors; 1.8% of 300,000 active; AID 540276; calls by dose curve; tested in HEK293 cells; also: potency is read from the fitted curve at half-maximal effect; % is scaled to controls: 0 for no effect and ±100 for the full control effect
Lassa entry inh = blocks Lassa virus binding to or entry into cells; Lassa virus pseudotype entry inhibition, cell reporter; Potency, µM (series often up to 37.9 µM), for inactives: at the top dose activity change, negative = inhibition, hits mostly inhibitors; 1.2% of 300,000 active; AID 540256; calls by dose curve; tested in HEK293 cells; also: potency is read from the fitted curve at half-maximal effect; % is scaled to controls: 0 for no effect and ±100 for the full control effect; nearly all actives have a fitted effect of over 50% in size
Shiga toxin inh = inhibitors of Shiga toxin in Vero cells. inhibition, % at 38.7 µM. Vero cells, Shiga toxin protein synthesis inhibition reporter. 9.2% of 290,000 active; in the data active = inhibition mostly above about 28%, no sharp cut-off; inactive = mostly below about 43%; also: 0% is about no effect
An asterisk follows results filed as active; ? = inconclusive; . = not tested or not shown; + = active, no number; [ ] = another dose, or the depositor's remark.

SMILES	Cycloheximide cs	MARV entry inh	Lassa entry inh	Shiga toxin inh
Cc1ccc(C2C(C(=O)c3sc(C)nc3C)=C(O)C(=O)N2CCCN(C)C)o1 (stereo unspecified)	-3	1%	.	18
CC(C)Cn1c(SCC(=O)Nc2cccnc2Cl)nnc1-c1ccco1	.	-13%[46.1 µM]	-2%[46.1 µM]	.
O=C(NCCC(c1ccccc1)c1ccco1)c1cccs1 (stereo unspecified)	38*	.	.	118*
COc1cccc(CC(=O)Nc2cc(S(=O)(=O)N3CCOCC3)ccc2OC)c1	.	-1%[46.1 µM]	14%	.
CCOc1cc(C(=O)Nc2ccc3c(c2)OCO3)ccc1OC(F)F	23*	0%	-31%	52
N#CC1(C(N)=O)OC12CCS(=O)(=O)c1ccccc12 (stereo unspecified)	.	26%	3%	.
COC(=O)N[C@@H](c1ccco1)C(C(C)=O)C(=O)OC (stereo partly specified)	.	-27%[14.2 µM]	?	.
O=C(N/N=C1\CCCc2ccccc21)c1ccc([N+](=O)[O-])cc1	11	18%	-4%	39
Cn1ncc(N)c1C(=O)Nc1cccc(C(F)(F)F)c1	3	2%[46.1 µM]	6%	14
COc1cccc(NC(=O)C(C)OC(=O)CCCNC(=O)c2ccc(Cl)cc2)c1 (stereo unspecified)	25*	3%	12%	100*
CCOC(=O)c1sc2nccc(N(C)C)c2c1N=CNOCc1c(F)cccc1Cl	25*	?	-18%	35
COCCNC(=S)Nc1cc(OC)c(NC(=O)c2ccco2)cc1OC	22*	0%	6%	27
Cc1cc(NC(=O)Nc2ccc(Cl)cc2)no1	27*	21%[46.1 µM]	-7%[46.1 µM]	.
CCn1c(SCC(=O)NCc2ccco2)nc2ccccc2c1=O	-2	.	.	-5
O=C(CSc1ccc(-c2nc3ccccc3[nH]2)cn1)Nc1ccc2c(c1)OCCO2	18*	25%	15%	16
COc1ccccc1NC(=S)N1CCN(c2nc(-c3ccccc3)cs2)CC1	6	0%[46.1 µM]	1%	12
CCOC(=O)c1ccc(NC(=O)C2CC2)cc1	22*	2%	25%	72*
Cc1cccc(OCCCn2c(=O)sc3ccccc32)c1	44*	-2%[46.1 µM]	?	60*
COC(=O)NC(/C=C/c1ccco1)[C@@]1(C(=O)OC)CCCC1=O (stereo partly specified)	.	3%[14.2 µM]	.	.
O=c1c2ccccc2c(=O)n2n1Cc1ccccc1C2	14*	?	-10%[46.1 µM]	20
COc1ccc(-c2noc(-c3ccc(Cl)cc3[N+](=O)[O-])n2)cc1OC	16*	?	?	16
COc1ccc(NC(=O)CN2CCCCC2)c([N+](=O)[O-])c1	30*	5%	0%	56*
O=C(Cn1ccc([N+](=O)[O-])n1)NCCc1c[nH]c2ccccc12	58*	-13%[46.1 µM]	-12%[46.1 µM]	92*
CC1(CC(=O)Nc2ccccc2)NC(=S)N(c2ccccc2)N1 (stereo unspecified)	24*	12%[46.1 µM]	16%	44*
NC(=O)COc1ccccc1C1=NO[C@@](CC(=O)O)(C(=O)Nc2ccc3c(c2)OCCO3)C1	19*	.	.	31
SMILES	Cycloheximide cs	MARV entry inh	Lassa entry inh	Shiga toxin inh
CCC(=O)Nc1ccc2c(c1)ncn2CCc1ccccc1	7	.	.	27
Cc1ccc2nc(NC(=O)CCn3cccc3)sc2c1	22*	.	.	53*
Clc1ccc(/C=C/c2nc3ccccc3[nH]2)cc1	7	8.2µM*	?	-12
CN1CCC(N(C)C(=S)Nc2ccc(SC(F)F)cc2)CC1	24*	?	4%	+
COC(=O)CCCn1nc(NC(=O)COc2ccc(F)cc2)cc1C	-2	4%[46.1 µM]	.	-4
c1ccc(-c2cn3ccccc3n2)cc1	.	11µM*	-16%[46.1 µM]	.
CC#CCCCC(=O)Nc1ccccc1C(=O)O	28*	20%	7%	83*
Cc1ccc(S(C)(=O)=O)cc1C(=O)N1CC(C(N)=O)Oc2ccccc21 (stereo unspecified)	-8	1%	-3%	-9
COc1ccc(-c2coc3cc(OC)cc(O)c3c2=O)cc1	52*	-11%	?	51*
CCOc1ccccc1C1CC(=O)Oc2c1c(=O)n(C)c1ccccc21 (stereo unspecified)	.	?	0%[46.1 µM]	.
C/C(CCc1ccc2c(c1)OCO2)=N\NC(=O)c1ccccc1	36*	?	?	76*
Cc1cccc(NC(=O)CN(C)C(=O)c2ccc3ccccc3n2)c1C	.	6%	19%	.
COc1cc(/C=N/Nc2cccc3cccnc23)cc(OC)c1O	34*	.	.	69*
Cc1cc(C(=O)COC(=O)CC2Sc3ccccc3NC2=O)c(C)n1-c1ccccc1 (stereo unspecified)	66*	?	4%	50*
CCOc1ccccc1/C=N/Nc1nc(C)cc(=O)[nH]1	-1	.	.	-5
CC1(C)CC(=O)C(C=Nc2ccc(O)cc2)=C(O)C1	18*	-13%	6%	36*
Nc1nncn1C(=O)CCCOc1ccccc1	-3	22%	4%	-14
CC(=O)Nc1nnc(SCc2ccc(C(=O)Nc3ccccc3F)cc2)s1	17	-5%	?	31
O=C(O)c1cccc(NC(=O)c2cccc(S(=O)(=O)N3CCCCC3)c2)c1	-3	-19%	?	5
COc1cccc(/C=C/C(=O)OCC(=O)N2c3ccccc3NC(=O)C2(C)C)c1	-6	-17%	-5%	18
CCCCCCCCCCCC(=O)c1c(O)cccc1O	-1	.	.	-16
COc1ccnc(Oc2ccc(F)cc2)c1C(=O)N/C=N/OCc1ccc(Cl)cc1Cl	8	13µM*	0%	-12
NC(=O)Nc1ccccc1C(=O)Nc1ccc2ccccc2c1	-2	.	.	.
CC1(C)CC(NC(=O)COc2ccc(Cl)cc2Cl)CC(C)(C)N1	-5	-1%[46.1 µM]	.	-14
O=C(NCc1ccco1)c1ccc(N2CCCCC2)c([N+](=O)[O-])c1	20*	16%	21µM*	41*
SMILES	Cycloheximide cs	MARV entry inh	Lassa entry inh	Shiga toxin inh
O=C(Nc1nnc(Cc2ccc(Cl)cc2)s1)c1cccs1	-1	4%	3%	16
COc1ccc(S(=O)(=O)N(C)c2ccc(C(=O)N3CCCCC3)cc2)cc1OC	-1	-16%[46.1 µM]	?	6
CC(C)COc1cccc(C(=O)Nc2ccc(CN3CCOCC3)cc2)c1	17	?	?	16
CC(=O)Nc1ccc(OC/C=C(\C)Cl)cc1	17*	5%	5%	31
COc1ccc(CNC(=O)c2cc3c(=O)n4cccc(C)c4nc3s2)cc1	.	1%[46.1 µM]	13%[46.1 µM]	.
C=CCNC(=S)Nc1c(N)n(C)c(=O)n(C)c1=O	1	4%[46.1 µM]	18%	-1
CC(=O)c1c(C)[nH]c(C(=O)Nc2cccc(C)n2)c1C	30*	.	.	59*
Nc1nnn(Cc2ccccc2)n1	-1	0%	16%	-4
CCOC(=O)c1nc(NNC(C)=O)sc1C	-1	6%[46.1 µM]	2%	0
CC(=O)c1ccc(-c2ccc(C3C4C=CCCC4(C)C(=O)N3Cc3ccccc3)c(F)c2)cc1 (stereo unspecified)	-7	.	.	-16
Cc1ccc2oc(C(Cl)(Cl)Cl)cc(=O)c2c1	-3	12µM*	-27%	-15
COc1ccc(C(=O)NCC(=O)c2ccccc2)cc1	36*	.	.	.
O=C(COc1cc(Cl)c(Cl)cc1Cl)NC(=O)Nc1ccc2c(c1)OCCO2	76*	?	27%	145*
CC(OC(=O)C1CC1)C(=O)Nc1ccc([N+](=O)[O-])cc1Cl (stereo unspecified)	-3	7%[46.1 µM]	1%	6
Cc1ccc(NC(=O)CCc2c(C)nn(-c3ccc(N4CCOCC4)nn3)c2C)cc1F	41*	12%[46.1 µM]	?	69*
CCN(CCn1cccn1)Cc1cn[nH]c1-c1ccc(-c2ccccc2)cc1	11	.	.	42

Screening results as filed in PubChem.
